From PubChem BioAssay
Most compounds without a hit are left out; they make up all but 0.8% or so of the library.
Ec RNAP inh – E. coli RNAP inhibitors, biochemical | AID 559, 2006 | 62,000 compounds, 0.2% hits | inhibition, %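 (tested at 10 µM)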 | DNA-directed RNA polymerase subunit beta (Escherichia coli (strain K12)), P0A8V2 | E. coli RNA polymerase, fluorescence transcription assay; in the data active = inhibition above about 20%;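 also: 0% = enzyme without compound and 100% = no enzyme blank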
Smad3 inh – Smad3/FoxH1 peptide binding inhibitors, primary screen, biochemical, TR-FRET | Mothers against decapentaplegic homolog 3 (Homo sapiens), P84022 | TR-FRET Smad3/Dy647-FoxH1 peptide binding, europium anti-His | inhibition, % at 25 µM | 88,000 compounds, 0.29% hits;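 active = compounds that reduce the energy-transfer binding signal between the protein and its labelled peptide by more than half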;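 also: 0% = Smad3 plus labelled peptide maximal FRET and 100% = peptide-only background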
HePTP inhibitor – inhibitors of human HePTP phosphatase, primary screen, biochemical, absorbance, leukemia target. Tyrosine-protein phosphatase non-receptor type 7 (Homo sapiens), P35236. recombinant HePTP phosphatase activity, OD absorbance. inhibition, % at 20 µM. 110,000 compounds, 0.64% hits; in the data active = inhibition above about 50%;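 also: plate controls were vehicle for no effect and reference inhibitor for full effect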
Target sequence (P35236 whole entry, looked up): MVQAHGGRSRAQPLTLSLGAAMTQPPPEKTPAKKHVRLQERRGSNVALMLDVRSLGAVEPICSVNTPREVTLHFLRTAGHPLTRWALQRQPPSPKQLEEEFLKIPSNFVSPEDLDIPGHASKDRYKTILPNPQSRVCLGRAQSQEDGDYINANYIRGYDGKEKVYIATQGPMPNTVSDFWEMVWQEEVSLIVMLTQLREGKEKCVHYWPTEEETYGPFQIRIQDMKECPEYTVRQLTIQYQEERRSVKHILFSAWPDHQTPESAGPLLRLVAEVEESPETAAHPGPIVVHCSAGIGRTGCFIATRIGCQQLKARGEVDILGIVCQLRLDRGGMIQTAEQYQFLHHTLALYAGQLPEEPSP
MT1-MMP txn act – MT1-MMP promoter reporter activation – cell-based, luciferase luminescence, primary screen. HT1080 MT1-MMP promoter luciferase reporter, overnight; stronger effect = higher value. activation factor at 10 µM. 86,000 compounds, 0.16% hits;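 active = activation factor of at least 2 for MT1-MMP transcription at 10 µM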
TNAP act DEA – human TNAP enzyme activators, primary screen, biochemical, luminescent, intermediate phosphate acceptor level; Alkaline phosphatase, tissue-nonspecific isozyme (Homo sapiens), P05186; activation factor at 20 µM; purified TNAP, CDP-star luminescence, 100 mM DEA, 30 min; stronger effect = higher value; scale: 0 levamisole-inhibited, 1 vehicle-only enzyme; 64,000 tested, under 10 active;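 active = activation factor of at least 2 at 20 µM, relative to controls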
* hit, by the source's call; nt = no result shown.

SMILES	Ec RNAP inh	Smad3 inh	HePTP inhibitor	MT1-MMP txn act	TNAP act DEA
CNc1ccc([N+](=O)[O-])cc1N/C=C1\CCc2ccccc2C1=O	nt	nt	104*	nt	nt
O=C(O)c1cccc2c1NC(c1cccc(Cl)c1Cl)C1CC=CC21 (centres undefined)	nt	nt	88*	nt	nt
C=CCC1(C#N)C(=S)NC2=C(C(=O)CC(C)(C)C2)C1C (centres undefined)	nt	nt	-9	nt	nt
Cc1cc(Cl)cc(C)c1OCCCCNCCO	nt	nt	105*	nt	nt
CN(C)CCCNC(=O)c1cccc(F)c1	nt	nt	10	nt	nt
NC(=O)N=Nc1c(O)[nH]c2ccccc12	nt	nt	-6	nt	nt
O=C(O)CCCCCN1C(=O)C(=O)/C(=C(/O)c2ccc([N+](=O)[O-])cc2)C1c1ccc2c(c1)OCO2 (centres undefined)	nt	nt	104*	nt	nt
O=[N+]([O-])c1cc(Cc2cc([N+](=O)[O-])c3cccnc3c2O)c(O)c2ncccc12	nt	99*	nt	nt	nt
CC(C)CCNC(=O)C(c1cccnc1)N(Cc1ccccc1)C(=O)Cn1nnc2ccccc21 (centres undefined)	nt	9	nt	1.3	nt
C=CCN1C(=O)/C(=C\c2ccc(-c3ccc(C)cc3Br)o2)C(=O)NC1=S	nt	nt	102*	nt	nt
CN1CCC[C@H]1c1cccnc1.O=C(O)c1ccccc1O.O=C([OH2+])c1ccccc1O.O=C([OH2+])c1ccccc1O.O=C([OH2+])c1ccccc1O.[Cu]	nt	97*	nt	nt	nt
COc1ccc(NC(=O)c2ccc(C)c([N+](=O)[O-])c2)cc1	nt	nt	12	nt	nt
CCOc1ccc2ccc(OCC)c(/C=C3/NC(=S)NC3=O)c2c1	nt	nt	6	nt	nt
O=S(=O)(c1ccc(Br)cc1Br)N1CCN(c2ccccc2)CC1	nt	nt	8	nt	nt
O=C(O)/C=C/c1cccc(N2C(=O)C=CC2=O)c1	nt	nt	89*	nt	nt
O=C(c1ccccc1)N1CCN(C(=O)c2ccncc2)CC1	nt	-7	nt	1.3	nt
Cc1cc(OCC(=O)NCc2ccc3c(c2)OCO3)cc(C)c1Cl	nt	nt	6	nt	nt
COc1cc(/C=C2/SC(=S)N(CC(=O)O)C2=O)cc(Cl)c1O	nt	nt	98*	nt	nt
COC(=O)c1sc2ncn(-n3c(C)ccc3C)c(=O)c2c1C	nt	60*	nt	1.2	nt
O=C1CC(c2ccc(F)c(Br)c2)C2=C(CCCC2=O)N1 (centres undefined)	3	0	9	2.3*	0.9
CCOC(=O)c1ccc(-c2ccc(/C=C3/C(=O)NC(=O)N(c4ccccc4)C3=O)o2)cc1	nt	nt	-4	nt	nt
O=C1NC(=S)N(c2ccc(F)cc2)C(=O)/C1=C/c1ccc(-c2cccc(C(=O)O)c2)o1	nt	nt	44	nt	nt
Cn1c(=O)n(C)c2cc(/C=N\NC(N)=S)ccc21	nt	nt	-1	nt	nt
Cc1cc(C)cc(-n2c3nc4ccccc4nc3c3c(=O)n(Cc4ccco4)cnc32)c1	8	14	3	1.1	0.9
CC1=C/C(=N\N=C2\NC(=O)C(CC(=O)Nc3ccc(C(=O)O)cc3)S2)CC(C)(C)C1 (centres undefined)	nt	nt	103*	nt	nt
SMILES	Ec RNAP inh	Smad3 inh	HePTP inhibitor	MT1-MMP txn act	TNAP act DEA
O=C(/C=C/c1ccc(F)cc1)N1CCN(c2cccc(Cl)c2)CC1	nt	nt	104*	nt	nt
Cc1ccc(-c2cc(C(=O)N/N=C/c3ccccc3)[nH]n2)cc1	nt	nt	-11	nt	nt
O=C(N/N=C\c1cc(Cl)cc([N+](=O)[O-])c1O)c1ccc(Br)cc1	nt	nt	65*	nt	nt
COc1ccc(OC)c(C(c2c(C)[nH]n(-c3ccccc3)c2=O)c2c(C)[nH]n(-c3ccccc3)c2=O)c1	nt	nt	104*	nt	nt
COc1ccc(OC)c(N2C(=O)[C@@H]3C(c4ccccc4Cl)=NO[C@@H]3C2=O)c1	5	48	nt	1	0.9
CC1=NN(c2ccccc2)C(=O)/C1=C/c1cc(C)n(-c2cccnc2)c1C	nt	nt	8	nt	nt
CC1(C)NC(=O)N(CC(O)COc2cccc(F)c2)C1=O (centres undefined)	1	-3	0	1.1	0.9
O=C(Nc1ccc(-c2cn3ccccc3n2)cc1)c1cccc(Br)c1	nt	nt	102*	nt	nt
CCCC(=Nc1ccc(OC)cc1)C1=C(O)CC(C)(C)CC1=O	nt	nt	-12	nt	nt
COc1cc(/C=C2/SC(=S)NC2=O)c([N+](=O)[O-])cc1OC	nt	nt	-5	nt	nt
N#CCCn1cnc2c(=S)nc[nH]c21	6	6	6	1.2	0.9
Cc1ccc(OCC(=O)N(C)c2ccccc2)c(C)c1	nt	nt	5	nt	nt
Cc1c(C#N)c(N)c(C(=O)c2ccccc2)n1-c1ccccc1	nt	nt	70*	nt	nt
